High-throughput results as filed in PubChem BioAssay.
Only some compounds are listed: those with a hit (about 4.6% of all), similar ones and a draw of the others.
Tau fluor counter: counter-screen for tau fibril formation inhibitors; tau K18 P301L Alexa594 fluorescence, heparin fibrillization; Potency, µM (titrated, usually from 57.7 µM); 280,000 tested, 0.93% active; AID 1463; note: nearly all actives have a fitted effect of over 55% in size
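Human tau K18 P301L (15 uM unlabeled, 0.24 uM Alexa 594-labeled) in 100 mM sodium acetate pH 7 with 20 uM heparin, 6 hr at 37 C. ThT 30 uM added, 1 hr ambient; Alexa 594 FP and total fluorescence read at 555/632 nm.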
Tau fibril FP: tau fibrillization inhibition (FP); 280,000 tested, 0.39% active; P10636; K18 P301L tau heparin fibrillization, Alexa594 FP, 6 h; Potency, µM (highest dose often 57.7 µM), most hits filed as inhibitors; note: nearly all actives have a fitted effect of over 55% in size
Target sequence (P10636 561-689 P618L limits assumed): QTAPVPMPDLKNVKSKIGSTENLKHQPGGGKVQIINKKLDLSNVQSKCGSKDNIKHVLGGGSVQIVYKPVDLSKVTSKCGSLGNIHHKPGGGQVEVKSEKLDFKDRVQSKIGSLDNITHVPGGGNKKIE
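Quantitative HTS format: compounds meet 15 uM recombinant K18 P301L tau and Alexa 594-tau tracer in 100 mM sodium acetate pH 7; 20 uM heparin triggers fibrillization at 37 C over 6 hr; FP gives the signal.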
TRb-SRC2 inh: TRbeta-SRC2 interaction inhibition; TRbeta-SRC2 peptide binding, fluorescence polarization; receptor liganded with 1 µM T3; Potency, µM (top dose mostly 106 µM), hits mostly inhibitors; 280,000 tested, 0.065% active; note: nearly all actives have a fitted effect of over 50% in size
Target sequence (P10828 whole entry, looked up): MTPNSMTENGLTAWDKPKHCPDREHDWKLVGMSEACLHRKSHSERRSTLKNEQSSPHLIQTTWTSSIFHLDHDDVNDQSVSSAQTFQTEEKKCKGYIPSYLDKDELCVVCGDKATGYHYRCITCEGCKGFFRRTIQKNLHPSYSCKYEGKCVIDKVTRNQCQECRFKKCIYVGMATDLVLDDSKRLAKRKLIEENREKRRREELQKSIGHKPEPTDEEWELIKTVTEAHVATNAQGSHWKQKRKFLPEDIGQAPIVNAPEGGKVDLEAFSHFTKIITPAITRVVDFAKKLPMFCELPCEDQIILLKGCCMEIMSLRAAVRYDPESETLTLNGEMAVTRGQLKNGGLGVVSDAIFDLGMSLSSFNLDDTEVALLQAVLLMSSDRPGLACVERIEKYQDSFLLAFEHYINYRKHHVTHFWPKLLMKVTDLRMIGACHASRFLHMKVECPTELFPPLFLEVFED
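Decrease in fluorescence polarization of 20 nM Texas Red SRC2 coactivator peptide flagged inhibition of its binding to 0.6 uM TRb LBD; 1 uM T3 included, incubation 5 hr, ex 555/em 632 nm.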
Tau fibril ThT: inhibitors of human tau fibril formation, thioflavin T binding | P10636 | recombinant tau K18 P301L (four-repeat tau fragment), heparin-induced fibrillization, ThT fluorescence | Potency, µM (titrated, usually from 57.4 µM), hits mostly inhibitors | 270,000 tested, 2.1% active | AID 1460; note: nearly all actives have a fitted effect of over 55% in size
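Tau K18 P301L fragment (15 uM unlabeled plus 0.24 uM Alexa 594-labeled) in 100 mM sodium acetate pH 7 with compound, fibrillization induced by 20 uM heparin for 6 hr at 37 C. Thioflavin T (30 uM) added, fluorescence read after 1 hr (ex 450, em 510 nm).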
TR SRC2 fluor cs: alters Texas Red total fluorescence, flagging assay interference | TRb/SRC2 Texas Red total fluorescence interference | Potency, µM (doses to about 106 µM) | 280,000 tested, 0.29% active | AID 1479; active = well fitted curve in either direction with a large enough effect; inconclusive = small, poorly fitted or top-dose-only effect
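Human TRβ ligand-binding domain (0.6 uM) and Texas Red SRC2 peptide (20 nM) in Tris buffer with 1 uM T3 and 5% DMSO were incubated with pinned compound for 5 hr at ambient temperature. Total fluorescence was computed as S + 2P (555/632 nm).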
PNC inhibitor: inhibitors of perinucleolar compartment assembly; PC3M PTB-GFP, PNC prevalence imaging, 16 h; active compounds read low; activity change (PNC), negative = inhibition, % at 10 µM; 140,000 tested, 3.1% active;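 active = readout at or below -70, meaning at least 70% loss of cells showing the perinucleolar compartment, a nuclear body marking cancer cells; inconclusive = readout between -30 and a set limit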
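Read-out is percentage of cells bearing a perinucleolar compartment, from automated 20x imaging of fixed, Hoechst-stained PC3M PTB-GFP cells. Cells were seeded 4 h, then exposed 16 h to compound (23 nl of library stock) in duplicate plates.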
Of the large screens only hits and unclear results are named; the others gave an inactive call; [ ] = another dose, or the depositor's remark. Unless noted, calls come from the whole dose curve; as a rule, active = well fitted curve in the direction sought with a large enough effect; inconclusive = small, poorly fitted or top-dose-only effect, or another doubt; inactive = no such curve, though single readings can be large; an effect the other way counts as inactive or inconclusive.

OCC1(CCc2ccccc2)CCN(Cc2ccc(OC(F)F)cc2)CC1	none (no result: PNC inhibitor)
CCOc1ccc(NC(=O)CSc2ncc(S(=O)(=O)c3ccc(F)c(C)c3)c(=O)[nH]2)cc1	none (no result: PNC inhibitor)
CCOC(=O)OC(C)OC1=C(C(=O)Nc2ccccn2)N(C)S(=O)(=O)c2ccccc21 (stereo not given)	none (no result: Tau fluor counter, Tau fibril FP, Tau fibril ThT, PNC inhibitor)
O=C(N/N=C/c1c(Cl)cccc1Cl)C(=O)NC1CC1	none (no result: PNC inhibitor)
CCOc1ccc(N2C(=O)CC(NCCNc3ccc([N+](=O)[O-])cn3)C2=O)cc1 (stereo not given)	none (no result: PNC inhibitor)
CCOc1ccc2[nH]c(=O)c(CN(Cc3nnnn3Cc3ccco3)C3CCCCC3)cc2c1	Tau fibril FP inconclusive, Tau fibril ThT 22.4µM, TR SRC2 fluor cs inconclusive, PNC inhibitor inconclusive
Cc1ccc(/C=N/c2sc(Cc3ccccc3)c(C)c2C(N)=O)o1	Tau fibril ThT inconclusive
Cc1cc(/C=N\NC(=O)COc2cccc3cccnc23)c(C)n1-c1ccc(Br)cc1	Tau fibril ThT inconclusive
O=C(O)CCCCNCc1ccccc1	none
O=C1Nc2ccccc2/C1=C/C(=O)c1cccs1	Tau fibril ThT 18µM
CC1CCCCN1C(=O)Cn1cc(/C=C2/C(=O)Nc3ccccc32)c2ccccc21 (stereo not given)	Tau fluor counter inconclusive, Tau fibril ThT 10µM
CCN1CCN(CCCNC(=O)CCc2nc(-c3ccc(OC)cc3)no2)CC1	none (no result: PNC inhibitor)
COc1ccc(-c2c(-c3ccc(OCC(=O)NN)cc3O)n[nH]c2C(F)(F)F)cc1	Tau fluor counter 22µM[quencher], Tau fibril FP inconclusive, Tau fibril ThT inconclusive, PNC inhibitor inconclusive
CCCCc1ccc(NC(=S)NCc2cccc(OC)c2)cc1	Tau fluor counter inconclusive (no result: PNC inhibitor)
COc1cccc(N2CCN(c3ncnc4c3cnn4-c3ccc(C)cc3C)CC2)c1	Tau fibril ThT inconclusive
CC1CCc2nn(CC(=O)NCCCN3CCOCC3)cc2C1 (stereo not given)	none
COc1ccc(S(=O)(=O)N(CC(=O)N2CCOCC2)Cc2ccccc2)cc1	none
Cc1ccccc1NC(=O)CSc1nc(N)c2c3c(sc2n1)CSC(C)(C)C3	Tau fluor counter inconclusive
O=C1/C(=C/c2ccco2)SC(=S)N1C1CCS(=O)(=O)C1 (stereo not given)	Tau fluor counter inconclusive, Tau fibril FP inconclusive, Tau fibril ThT 28µM (no result: PNC inhibitor)
COc1ccccc1CC(=O)Nc1ccc2nc(Nc3cccc(Cl)c3)cc(C)c2c1	Tau fluor counter 3.98µM[quencher], Tau fibril FP inconclusive, Tau fibril ThT inconclusive (no result: PNC inhibitor)
Cc1ccc2[nH]c3c(N4CCc5ccccc5C4)ncnc3c2c1	Tau fluor counter 25µM[quencher], Tau fibril FP inconclusive, Tau fibril ThT inconclusive
COCCOC(=O)c1[nH]c2c(c1C)C(=O)CC(c1cccs1)C2 (stereo not given)	none (no result: PNC inhibitor)
O=C1c2ccccc2-c2n[nH]c(=O)c3ccc(N4CCCCC4)c1c23	Tau fluor counter inconclusive, Tau fibril ThT 14µM (no result: PNC inhibitor)
COc1ccccc1CNc1ncncc1-c1ccc(N(C)C)cc1	none (no result: PNC inhibitor)
O=C(CSc1nnc(-c2ccco2)n1CC1CCCO1)NC1CCCC1 (stereo not given)	PNC inhibitor inconclusive
CCCCc1ccc(NC(=S)Nc2ccc(Cl)c(S(=O)(=O)N(C)C)c2)cc1	Tau fluor counter inconclusive, Tau fibril FP inconclusive, PNC inhibitor -119
CCOC(=O)CSc1nnc(CSc2nc3ccccc3s2)n1C	PNC inhibitor -97
COc1cc(NS(=O)(=O)c2ccc(C)cc2)c2ncccc2c1	Tau fluor counter inconclusive, PNC inhibitor -100.0
CSc1ccccc1N=CC1=C(O)CC(C)(C)CC1=O	PNC inhibitor -100
O=C(COC(=O)Cn1cnc2ccccc21)Nc1cccc([N+](=O)[O-])c1	none (no result: PNC inhibitor)
CCc1ccc(NC(=O)c2nn(-c3ccc(OC)cc3)c(=O)c3c2c2ccccc2n3C)cc1	Tau fibril FP inconclusive (no result: PNC inhibitor)
O=C(NN1C(=O)/C(=C/c2cccs2)SC1=S)c1ccncc1	Tau fibril ThT inconclusive (no result: PNC inhibitor)
CCCCS/C(N)=N/N=C/c1cc(C)ccc1O	Tau fluor counter inconclusive, Tau fibril ThT inconclusive, PNC inhibitor -106
CCOC(=O)C1=C(C)N=C2c3ccccc3C(=O)C2C1c1ccc(Cl)cc1 (stereo not given)	Tau fluor counter 7.9µM[quencher], Tau fibril ThT inconclusive
O=C1C=C(N2CCN(C3=CC(=O)CCC3)CC2)CCC1	Tau fibril FP inconclusive, Tau fibril ThT 25.1µM
